# Measurements from PubChem BioAssay (NCI).
# The panel holds about 83,000 compounds, 20% with a hit somewhere; the sample as a whole holds those more often.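 Each cell line was grown in a 96-well plate and treated with one concentration of compound for 48 hours. Values below 10 were considered active.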 Values without a mark were called inactive. The source made the active and inactive calls.
# Experiments:
# Experiment in all cases: NCI-60 one-dose screen, 48 h (100 = growth as untreated, 0 = no growth, -100 = all killed)
# Details in all cases: 10 µM unless noted
# SR leukemia = test system: SR leukemia
# RPMI-8226 leukemia = test system: RPMI-8226 leukemia
# OVCAR-8 ovarian = test system: OVCAR-8 ovarian
# OVCAR-5 ovarian = test system: OVCAR-5 ovarian
# OVCAR-4 ovarian = test system: OVCAR-4 ovarian
# SK-OV-3 ovarian = test system: SK-OV-3 ovarian
# IGROV1 ovarian = test system: IGROV1 ovarian
# OVCAR-3 ovarian = test system: OVCAR-3 ovarian
# HS 578T breast = test system: HS 578T breast
# NCI/ADR-RES ovarian = test system: NCI/ADR-RES ovarian
# T-47D breast = test system: T-47D breast
# BT-549 breast = test system: BT-549 breast
# MDA-MB-435 melanoma = test system: MDA-MB-435 melanoma
# SW-620 colon = test system: SW-620 colon
# MCF7 breast = test system: MCF7 breast
# HCT-116 colon = test system: HCT-116 colon
# HCC-2998 colon = test system: HCC-2998 colon
# KM12 colon = test system: KM12 colon
SMILES,growth (SR leukemia),growth (RPMI-8226 leukemia),growth (OVCAR-8 ovarian),growth (OVCAR-5 ovarian),growth (OVCAR-4 ovarian),growth (SK-OV-3 ovarian),growth (IGROV1 ovarian),growth (OVCAR-3 ovarian),growth (HS 578T breast),growth (NCI/ADR-RES ovarian),growth (T-47D breast),growth (BT-549 breast),growth (MDA-MB-435 melanoma),growth (SW-620 colon),growth (MCF7 breast),growth (HCT-116 colon),growth (HCC-2998 colon),growth (KM12 colon)
CC(C)(C)n1cc(-c2ccnc(NCCCNS(=O)(=O)c3ccccc3)c2)c(-c2cccc(O)c2)n1,20.9%,10.5%,52.4%,67.7%,55.9%,88.6%,51.1%,54.1%,51%,56.9%,23.8%,47.4%,54.8%,14.5%,25.1%,36.8%,18.5%,26.9%
Cc1cc(N/N=C/c2nc(-c3ccccc3)oc2C)c2cc(Br)ccc2n1,-4.64% (active),11.9%,42.5%,96.3%,1.21% (active),78.3%,78.6%,109%,85.8%,78.9%,75.6%,93.4%,43.4%,28.4%,46.2%,42%,100%,82%
COc1ccc2[nH]c(=O)c(/C=N/Nc3nc(-c4ccccc4)cs3)c(O)c2c1,56.2%,70.6%,55.1%,85.6%,47.9%,76.8%,70.3%,24.2%,112%,37.7%,72.6%,60.8%,79.3%,67.2%,67.2%,50.8%,77.6%,69.3%
COC(=O)c1cc(=O)nc(N/N=C/c2ccco2)s1,87%,96%,107%,108%,96.7%,117%,93.4%,106%,106%,104%,87.8%,109%,114%,108%,39.5%,93.8%,102%,101%
COc1ccc(C(=O)N2NC(=O)/C(=C/c3ccc(F)cc3)N=C2c2ccccc2)cc1,51.5%,70.3%,97.4%,95.9%,109%,103%,99%,105%,101%,81.3%,95.6%,83%,87.6%,69.3%,96.6%,81.2%,97.4%,85.5%
COc1cccc(/C=C/C(=O)Nc2cc(OC)c3c(c2)OCO3)c1,81.5%,57.1%,105%,89.1%,96.4%,104%,108%,110%,98.8%,93.2%,94.7%,108%,78.9%,107%,102%,100%,97%,89.1%
COc1cc(/C=C/C(=O)/C=C/c2cc(OC)c3c(c2)OCO3)cc2c1OCO2,33.6%,-10.5% (active),95.4%,107%,104%,86.6%,90.3%,34.6%,103%,91.2%,88.6%,84.3%,-21.2% (active),11.5%,19.8%,-93.9% (active),14.6%,-17.1% (active)
CCCCCCCCCCCCNC(=O)[C@H]1CSC(c2ccsc2)N1 (stereo partly specified),-44% (active),34.3%,-49.4% (active),-83.2% (active),-84.6% (active),-93.8% (active),-66.7% (active),-86.8% (active),-56.5% (active),-61.5% (active),-41.2% (active),-67.6% (active),-98.1% (active),-75.9% (active),-67.5% (active),-48.3% (active),11%,-92.7% (active)
N[C@@H]1CCN(C(=O)c2cc3cc(Cl)c(F)c(F)c3[nH]2)C1,88.3%,96%,96.3%,90.3%,96.5%,89.3%,80.7%,97.6%,87.5%,103%,82.2%,1.7% (active),97.3%,96.6%,94.5%,92.8%,96.1%,98.8%
O=C(Nc1ccncc1)C(=O)c1cn(S(=O)(=O)c2ccccc2F)c2ccccc12,16.4%,9.83% (active),35.2%,69.3%,57.1%,87.5%,52%,-27.1% (active),12.1%,-17.7% (active),41.8%,39.1%,3.81% (active),15.6%,21.5%,20.4%,57.2%,19.2%
Cc1nn(-c2ccc([N+](=O)[O-])cc2)c2ncnc(NCCc3ccccc3)c12,62.3%,96.9%,98.4%,101%,109%,101%,99.2%,112%,101%,102%,93%,114%,94.9%,99.4%,93.1%,92.5%,101%,96.1%
CCOC(=O)c1ccc2c(c1)nc(-c1ccc(OCc3ccccc3)c(OC)c1)n2-c1cc(C(C)(C)C)[nH]n1,68.9%,68.8%,99.7%,88.9%,76.4%,91.2%,83%,81.8%,82.2%,89.1%,65.5%,98.6%,85%,98%,63.1%,62.8%,91%,69.3%
Cc1ccc(S(=O)(=O)n2cc(C(=O)C(=O)Nc3ccncc3)c3ccccc32)cc1,28.8%,37.5%,43.2%,57.6%,56%,96.6%,45.1%,-12.1% (active),23.2%,5.21% (active),48.4%,37.5%,1.27% (active),11.2%,19.5%,17.5%,52.8%,29.1%
C=C1C(=O)O[C@H]2[C@H]1CC/C(Cn1cc(CNC(=O)Cc3cn(C(=O)c4ccc(Cl)cc4)c4ccc(OC)cc34)nn1)=C\CC[C@@]1(C)O[C@@H]21,-28% (active),-40.2% (active),-64.2% (active),58.3%,18.8%,88.9%,-18.7% (active),-82.3% (active),24.7%,95.9%,-61.6% (active),-3.93% (active),-63.2% (active),-67.4% (active),-62.7% (active),-95% (active),8.2% (active),41.9%
COc1ccc(-c2nc(/C=N/Nc3cc(C)nc4ccc(Br)cc34)c(C)o2)cc1,-21% (active),-54.5% (active),-53.3% (active),-97.5% (active),-94.9% (active),93.2%,-80.5% (active),-96.6% (active),-44.4% (active),-65.9% (active),-42.1% (active),91%,-95.6% (active),-86.6% (active),-75.2% (active),-74.6% (active),-67.1% (active),-90.4% (active)
COc1cc(NC(N)=NCCC(C)(C)Oc2ccc(C(F)(F)F)cc2)ncc1C#N,-54.9% (active),-49.6% (active),-76.6% (active),28.9%,12%,48.8%,-38.9% (active),-75% (active),38.1%,0.0363% (active),-44.6% (active),40.4%,-91.2% (active),-79% (active),-71.1% (active),-88.4% (active),-86.6% (active),-51.7% (active)
CCOC(=O)/C(C#N)=C1/C(=O)Nc2ccccc21,149%,111%,108%,104%,114%,117%,109%,134%,121%,112%,98.7%,112%,119%,109%,103%,98.4%,109%,112%
